For twelve compounds, Potency and outcome results are on record in PubChem BioAssay (NCATS).

Values without a mark were called inactive. Inconclusive results are not listed. Activity calls are given as the source filed them. Unless noted, calls follow the shape of the dose curve; as a rule, active = well fitted curve in the direction sought with a large enough effect; inconclusive = small, poorly fitted or top-dose-only effect, or another doubt; inactive = no such curve, though single readings can be large; an effect the other way counts as inactive or inconclusive.

Experiment [1] is described as follows: qHTS Screen of the MIPE 4.0 Collection Against Ewings Sarcoma (TC32) (AID 1259256). Also: nearly all actives have a fitted effect of over 45% in size. Also: potency is read from the fitted curve at half-maximal effect. Put shortly: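 CellTiter-Glo luminescence after 48 h compound exposure (titration) gave viability; percent activity used DMSO-treated cells as no inhibition and medium-only wells as full inhibition. Cells grown in RPMI/5% FBS, dosed 4 h post-seeding.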
Experiment [2] can be described thus: qHTS assay to identify small molecule inhibitors of chordoma cells - UCH-1 (AID 1259355). Also: nearly all actives have a fitted effect of over 55% in size. An outline of the steps:
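Seed 800 cells per well; incubate overnight at 37 C, 5% CO2. Add test compounds (15 concentrations), then the auranofin–topoisomerase-agent combination. Incubate 48hr, add CellTiter-Glo, wait 30min, read luminescence.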
(In qHTS, concentration-response curves come from the screen itself.)

Experiment [3] is described as follows: qHTS assay to identify small molecule inhibitors of chordoma cells - UCH-2 (AID 1259356). Also: series mostly up to about 46 µM.
Experiment [4] is described as follows: P-glycoprotein substrates identified in KB-8-5-11 adenocarcinoma cell line, qHTS therapeutic library screen (AID 1346987). Also: nearly all actives have a fitted effect of over 65% in size. An outline of the steps:
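KB-8-5-11, a colchicine-selected P-gp-overexpressing KB-3-1 subline, was grown without colchicine for the assay. Cells were seeded at 500 cells/well, dosed in concentration-response and incubated 72 h at 37 degree C, 5% CO2. Viability was read by CellTiter-Glo luminescence.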

The nature of experiment [5]: Natriuretic polypeptide receptor (hNpr1) antagonism - Pilot counterscreen GloSensor control cell line (AID 1347045; calls by dose curve; also: series mostly up to about 38 µM). An outline of the steps:
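HEK293 cGMP GloSensor cells preloaded 2 h with 2% GloSensor reagent, then compound 30 min before baseline luminescence read. Stimulated with 50 uM sodium nitroprusside, 20 min at room temperature, then read again; counterscreen for Npr1 antagonism.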
(Counterscreens check selectivity or assay interference.)

Experiment [6] concerns the target Atrial natriuretic peptide receptor 1 (Homo sapiens) (UniProt P16066). The experiment is described as follows: Natriuretic polypeptide receptor (hNpr1) antagonism - Pilot screen (AID 1347049; calls by dose curve;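 also: agonist-evoked cGMP luminescence read 20 min after hNppA addition; series mostly up to about 58 µM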). An outline of the steps:
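Readout is cGMP-driven firefly luciferase luminescence in HEK293 cells carrying hNpr1 and a PDE5-domain GloSensor, read before and 20 min after 0.1 nM hNppA stimulation. Cells had 2% substrate reagent for 2 h and test compound for 30 min.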

Experiment [7] has as its target Atrial natriuretic peptide receptor 2 (Homo sapiens) (UniProt P20594). The experiment is described as follows: Natriuretic polypeptide receptor (hNpr2) antagonism - Pilot subtype selectivity assay (AID 1347050; calls by dose curve; also: potency is read from the fitted curve at half-maximal effect). Put shortly:
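Pilot selectivity screen against hNpr2: HEK293 cGMP-sensor cells are treated with LOPAC1280 compounds, then with hNppC peptide at 1 nM final. The cGMP-driven luminescence change over 20 min at room temperature is the read-out.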

The nature of experiment [8]: NS1 protein of Zika virus - qHTS assay to identify small molecule inhibitors in human HEK 293 cells (AID 1347053). Also: series mostly up to about 46 µM; nearly all actives have a fitted effect of over 55% in size. An outline of the steps:
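Inhibition of NS1 expression was scored in HEK 293 cells given compound 1 h ahead of MR766 virus (MOI = 0.5). Following 24 h at 37 C, two anti-NS1 antibodies generated a TR-FRET signal, scaled between uninfected and infected controls.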

Experiment [9] has as its target T1, Tyrosine-protein phosphatase non-receptor type substrate 1 (Homo sapiens) + Leukocyte surface antigen CD47 (Homo sapiens) (UniProt P78324+Q08722). Kind of experiment: CD47-SIRPalpha protein protein interaction - HTRF assay qHTS validation (AID 1347058; active = well fitted curve in the direction sought with a large enough effect in the signal ratio, not every such curve was filed as active; the % refers to the signal ratio;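 also: recombinant soluble extracellular CD47 with His tag and biotinylated SIRPalpha domains; series mostly up to about 38 µM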). Put shortly:
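TR-FRET read (Ch1/Ch2 ratio) of soluble extracellular CD47 and Avi-biotinylated SIRPalpha domains in PBS pH 7.4 with 0.05% IGEPAL; 7-point compound titration. Sequential 30 min room-temperature steps; non-biotinylated SIRPalpha as control inhibitor.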

In experiment [10] the target is T1, Tyrosine-protein phosphatase non-receptor type substrate 1 (Homo sapiens) + Leukocyte surface antigen CD47 (Homo sapiens). Kind of experiment: CD47-SIRPalpha protein protein interaction - Alpha assay qHTS validation (AID 1347059).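 Also: bead proximity luminescence from CD47 binding SIRPalpha after compound preincubation with SIRPalpha.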 Put shortly: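 Binding is measured by AlphaScreen proximity: Ni-NTA acceptor beads capture His-CD47, streptavidin donor beads capture biotin-SIRPalpha. Each of three additions (SIRPalpha with compound, CD47, beads) incubates 30 min at room temperature protected from light.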

Experiment [11] has as its target Parathyroid hormone/parathyroid hormone-related peptide receptor (Homo sapiens) (UniProt Q03431). The experiment is described as follows: qHTS for PTHR1 Agonists: Optimization Screen against the NCGC LOPAC library (AID 1347079).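 Also: GloSensor cAMP luminescence in HEK-293 GP2 cells expressing human PTHR1 with IBMX.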 Put shortly: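 Agonist readout: GloSensor cAMP luminescence, read after 15 min at room temperature. HEK-293-derived GP2 line carries PTHR1; compounds tested as a titration for 1 hr at 37C in presence of IBMX. M-PTH (1-15) served as control.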

The nature of experiment [12]: qHTS of pediatric cancer cell lines to identify multiple opportunities for drug repurposing: Primary screen for TC32 cells (AID 1347089). Also: nearly all actives have a fitted effect of over 60% in size. Put shortly: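 Measured quantity: luminescence from CellTiter-Glo, reflecting metabolically active TC32 cells following 48 h of compound. Curves came straight from multi-point titrations, with 8 or 11 points in primary and 11 in confirmatory screening.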

A short description of experiment [13]: Identifying Small Molecule Inhibitors of Pancreatic Cancer Stem Cells (SN12C, Adherent) (AID 1259358).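 Also: cell survival measured after 48 h of compound exposure.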 Also: potency is read from the fitted curve at half-maximal effect. An outline of the steps: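 Cytotoxicity read by CellTiter-Glo luminescence after 48 h compound exposure at 37C; percent activity scaled between DMSO-treated cells and cell-free wells. Spheroid formats used cells pre-formed 14 days in stem cell media on hydrogel.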

Experiment [14] is described as follows: Identifying Small Molecule Inhibitors of Pancreatic Cancer Stem Cells (SN12C, Spheroid) (AID 1259360). To be noted: Potency: SN12C spheroid viability. Put shortly:
(§1)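 After a 4 h attachment period, compounds were pinned into wells and cultures held 48 h under standard incubator conditions. Viability was then measured as CellTiter-Glo luminescence following 10 min at room temperature.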

Experiment [15] is described as follows: P-glycoprotein substrates identified in KB-3-1 adenocarcinoma cell line, qHTS therapeutic library screen (AID 1346986). Also: nearly all actives have a fitted effect of over 60% in size. An outline of the steps: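 Cells seeded 500/well in DMEM/10% FCS; compounds pinned in dose-response; 72 h incubation; CellTiter-Glo added, 5 min, luminescence. KB-8-5-11 run ±tariquidar to test reversal of P-gp resistance.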
In experiment [16] the target is T1, Tyrosine-protein phosphatase non-receptor type substrate 1 (Homo sapiens) + Leukocyte surface antigen CD47 (Homo sapiens). Kind of experiment: CD47-SIRPalpha protein protein interaction - LANCE assay qHTS validation (AID 1347057; active = well fitted curve in the direction sought with a large enough effect in the signal ratio, with a control signal flat, not every such curve was filed as active; the % refers to the signal ratio; also: series mostly up to about 38 µM). Put shortly: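 First, His-tagged CD47 and Eu-labelled anti-His antibody met the compound for 30 min; next, site-specifically biotinylated SIRPalpha was added for 30 min; finally streptavidin-APC was added before reading the TR-FRET ratio.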

Experiment [17] can be described thus: Identifying Small Molecule Inhibitors of Pancreatic Cancer Stem Cells (A2780, Spheroid) (AID 1259357).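 Also: compound exposure lasted 48 h before the ATP luminescence read.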 Conditions: Potency: A2780 spheroid viability. An outline of the steps:
as §1

T1 sequence (P78324 whole entry, looked up, the tested form may be a part): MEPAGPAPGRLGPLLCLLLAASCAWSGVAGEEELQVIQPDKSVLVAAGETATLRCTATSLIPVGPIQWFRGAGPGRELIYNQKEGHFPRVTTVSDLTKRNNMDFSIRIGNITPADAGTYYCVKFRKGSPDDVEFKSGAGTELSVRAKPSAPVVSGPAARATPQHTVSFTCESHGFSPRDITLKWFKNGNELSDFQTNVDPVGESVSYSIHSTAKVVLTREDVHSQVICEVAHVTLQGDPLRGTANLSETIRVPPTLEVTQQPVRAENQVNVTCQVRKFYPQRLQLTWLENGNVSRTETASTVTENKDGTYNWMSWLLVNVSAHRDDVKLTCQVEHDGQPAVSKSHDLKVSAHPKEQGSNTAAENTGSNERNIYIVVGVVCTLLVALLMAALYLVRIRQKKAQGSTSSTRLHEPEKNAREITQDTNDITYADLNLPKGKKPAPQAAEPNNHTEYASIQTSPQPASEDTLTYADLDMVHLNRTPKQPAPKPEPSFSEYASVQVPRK
T1 sequence (Q08722 whole entry, looked up, the tested form may be a part): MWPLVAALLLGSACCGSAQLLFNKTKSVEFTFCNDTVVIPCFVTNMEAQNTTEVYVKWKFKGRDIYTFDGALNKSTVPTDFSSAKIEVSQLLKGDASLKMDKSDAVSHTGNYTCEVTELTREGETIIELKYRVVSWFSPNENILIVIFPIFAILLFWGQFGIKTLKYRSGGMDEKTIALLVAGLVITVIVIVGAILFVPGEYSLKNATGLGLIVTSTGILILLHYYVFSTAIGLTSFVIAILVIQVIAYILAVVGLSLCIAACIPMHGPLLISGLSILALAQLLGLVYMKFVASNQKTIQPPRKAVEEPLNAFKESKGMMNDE
Parathyroid hormone/parathyroid hormone-related peptide receptor (Homo sapiens), sequence (Q03431 whole entry, looked up): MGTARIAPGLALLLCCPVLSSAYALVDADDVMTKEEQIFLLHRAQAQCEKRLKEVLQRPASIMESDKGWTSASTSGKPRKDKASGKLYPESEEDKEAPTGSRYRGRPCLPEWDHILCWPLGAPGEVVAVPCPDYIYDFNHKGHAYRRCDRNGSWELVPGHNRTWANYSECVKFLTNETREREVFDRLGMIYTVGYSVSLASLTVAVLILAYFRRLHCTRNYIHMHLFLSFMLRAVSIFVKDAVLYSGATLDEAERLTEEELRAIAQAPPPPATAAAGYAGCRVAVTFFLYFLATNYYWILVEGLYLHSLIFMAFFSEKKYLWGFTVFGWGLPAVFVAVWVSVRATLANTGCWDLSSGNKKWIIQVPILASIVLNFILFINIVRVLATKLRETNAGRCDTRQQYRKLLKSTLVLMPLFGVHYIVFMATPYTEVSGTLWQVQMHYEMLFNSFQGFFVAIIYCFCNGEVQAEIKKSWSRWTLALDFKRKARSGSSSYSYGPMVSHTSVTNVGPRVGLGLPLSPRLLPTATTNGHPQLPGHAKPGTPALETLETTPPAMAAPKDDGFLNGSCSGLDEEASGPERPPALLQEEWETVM
Atrial natriuretic peptide receptor 2 (Homo sapiens), sequence (P20594 whole entry, looked up): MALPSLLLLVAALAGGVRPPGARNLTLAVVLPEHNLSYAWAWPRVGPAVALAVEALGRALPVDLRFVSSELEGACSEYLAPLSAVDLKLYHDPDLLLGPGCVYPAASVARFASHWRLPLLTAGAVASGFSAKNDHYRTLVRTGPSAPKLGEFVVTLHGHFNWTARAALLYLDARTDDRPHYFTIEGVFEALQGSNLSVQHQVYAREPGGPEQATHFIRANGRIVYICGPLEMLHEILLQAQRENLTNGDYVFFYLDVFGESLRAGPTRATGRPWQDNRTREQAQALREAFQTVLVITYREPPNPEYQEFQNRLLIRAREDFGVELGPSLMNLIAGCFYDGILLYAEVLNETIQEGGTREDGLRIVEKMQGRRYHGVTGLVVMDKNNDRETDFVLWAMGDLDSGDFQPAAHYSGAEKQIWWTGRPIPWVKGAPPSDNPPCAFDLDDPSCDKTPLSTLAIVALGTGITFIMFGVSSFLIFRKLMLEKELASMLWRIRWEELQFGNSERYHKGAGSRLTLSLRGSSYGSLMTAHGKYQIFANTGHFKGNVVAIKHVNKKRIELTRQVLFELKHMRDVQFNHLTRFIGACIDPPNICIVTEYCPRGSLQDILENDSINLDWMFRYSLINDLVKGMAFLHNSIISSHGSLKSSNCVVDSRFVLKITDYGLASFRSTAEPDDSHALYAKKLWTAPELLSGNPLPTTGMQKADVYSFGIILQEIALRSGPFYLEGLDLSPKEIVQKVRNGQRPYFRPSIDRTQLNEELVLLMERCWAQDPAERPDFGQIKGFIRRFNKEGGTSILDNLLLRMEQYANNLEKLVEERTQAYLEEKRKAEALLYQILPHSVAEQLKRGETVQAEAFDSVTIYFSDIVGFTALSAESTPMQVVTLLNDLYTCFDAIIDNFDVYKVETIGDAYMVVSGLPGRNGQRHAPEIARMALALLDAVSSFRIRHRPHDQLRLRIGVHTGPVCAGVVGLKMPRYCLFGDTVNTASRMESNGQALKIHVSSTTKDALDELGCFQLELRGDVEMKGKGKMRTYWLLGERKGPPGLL
Atrial natriuretic peptide receptor 1 (Homo sapiens), sequence (P16066 whole entry, looked up): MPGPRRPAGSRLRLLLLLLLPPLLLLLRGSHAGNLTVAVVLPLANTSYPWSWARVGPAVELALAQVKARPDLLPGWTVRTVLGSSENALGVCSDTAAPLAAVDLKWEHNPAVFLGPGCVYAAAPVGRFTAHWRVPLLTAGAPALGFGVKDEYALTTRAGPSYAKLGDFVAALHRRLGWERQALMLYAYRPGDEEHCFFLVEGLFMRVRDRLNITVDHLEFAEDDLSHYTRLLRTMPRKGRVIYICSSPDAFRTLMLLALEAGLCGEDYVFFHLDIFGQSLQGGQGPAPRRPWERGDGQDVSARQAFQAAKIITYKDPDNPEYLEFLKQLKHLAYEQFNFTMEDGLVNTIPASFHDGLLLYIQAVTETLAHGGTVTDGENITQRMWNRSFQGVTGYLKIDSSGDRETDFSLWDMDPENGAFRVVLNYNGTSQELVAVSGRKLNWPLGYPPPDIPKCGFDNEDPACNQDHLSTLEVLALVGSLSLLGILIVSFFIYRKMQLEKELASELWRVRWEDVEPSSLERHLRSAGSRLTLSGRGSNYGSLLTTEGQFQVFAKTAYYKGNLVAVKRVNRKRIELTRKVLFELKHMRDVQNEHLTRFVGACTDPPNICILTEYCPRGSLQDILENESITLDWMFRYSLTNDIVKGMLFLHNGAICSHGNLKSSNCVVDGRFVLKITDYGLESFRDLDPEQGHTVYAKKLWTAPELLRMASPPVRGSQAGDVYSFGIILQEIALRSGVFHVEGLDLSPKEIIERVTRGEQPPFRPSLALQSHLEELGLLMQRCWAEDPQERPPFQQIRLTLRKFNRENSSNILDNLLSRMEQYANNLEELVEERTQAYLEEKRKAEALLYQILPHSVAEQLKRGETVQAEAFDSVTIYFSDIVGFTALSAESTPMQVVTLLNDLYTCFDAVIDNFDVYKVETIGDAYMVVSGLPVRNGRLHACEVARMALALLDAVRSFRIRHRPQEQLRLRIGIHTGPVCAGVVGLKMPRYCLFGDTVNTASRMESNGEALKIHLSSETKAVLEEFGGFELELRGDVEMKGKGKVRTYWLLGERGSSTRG

As for `O=C(O)COCCN1CCN(C(c2ccccc2)c2ccc(Cl)cc2)CC1` (stereo not given), the Potency result in [1], in experiment [2], in experiment [4], in [8] and in experiment [12] was “inactive” each time. In addition, the result in [3], in [5], in [6], in experiment [9], in [10] and in experiment [11] was inactive. For the same compound, the Potency in [7] was 13.1 µM (active).

In the case of `CC(c1cc2ccccc2s1)N(O)C(N)=O` (stereo not given), the Potency entry in [1], in [2], in experiment [13], in [14], in [4] and in experiment [8] was “inactive” in each case. Moreover, in experiment [3], the call was inactive.

As for `CC(=O)Oc1ccccc1C(=O)O`, the Potency in [1] was 11.8 µM (active). Further, the Potency result in [2], in [4], in experiment [7] and in experiment [8] was “inactive” each time. In addition, the compound was classed as inactive in [3], in [5], in experiment [6], in experiment [9], in experiment [10] and in experiment [11].

Regarding `CCCCNc1cc(C(=O)O)cc(S(N)(=O)=O)c1Oc1ccccc1`, the Potency result in [1], in experiment [2], in [4], in experiment [7], in experiment [8] and in experiment [12] was “inactive” each time. Moreover, the call in experiment [3], in experiment [5], in experiment [6] and in experiment [11] was inactive.

Turning to `CCc1ccc(CCOc2ccc(CC3SC(=O)NC3=O)cc2)nc1` (stereo not given), the Potency result in experiment [1], in experiment [2], in experiment [14], in [4] and in experiment [8] was “inactive” each time. The compound was classed as inactive in [3].

Regarding `Cc1c(C)c2c(c(C)c1O)CCC(C)(COc1ccc(CC3SC(=O)NC3=O)cc1)O2` (stereo not given), the Potency result in experiment [1], in [2], in experiment [13], in [14], in [4] and in [8] was “inactive” each time. Further, the outcome in [3] was inactive.

`Cc1ccccc1C(OCCN(C)C)c1ccccc1` (stereo not given): the Potency entry in [1], in experiment [2], in [4], in experiment [7], in [8] and in experiment [12] was “inactive” throughout. In addition, the compound was classed as inactive in experiment [3], in [5], in [6], in [9], in experiment [10] and in experiment [11].

Consider `C1COC(NC(C2CC2)C2CC2)=N1`, for which the Potency entry in [1], in experiment [2], in experiment [15], in [4], in experiment [7] and in [8] was “inactive” throughout. Further, the Potency result in experiment [12] is “inactive”. Also, the call in [3], in experiment [5], in [6], in [9], in [10] and in experiment [11] was inactive.

In the case of `NNCCc1ccccc1`, in experiment [1], the Potency is 11.8 µM (active). The Potency entry in experiment [2], in experiment [4], in experiment [7], in [8] and in experiment [12] was “inactive” throughout. Further, the outcome in experiment [3], in experiment [6], in experiment [16], in experiment [10] and in experiment [11] was inactive.

For `COc1cc(F)c(F)c(Nc2ccc(I)cc2F)c1NS(=O)(=O)C1(C[C@H](O)CO)CC1`, the Potency is 11.8 µM (active) in [1] and 20.9 µM (active) in [13]. For the same compound, the Potency entry in experiment [17], in experiment [14], in experiment [4], in experiment [8] and in experiment [12] was “inactive” in each case.

On to `CCCS(=O)(=O)Nc1ccc(F)c(C(=O)c2c[nH]c3ncc(Cl)cc23)c1F`, for which the Potency in experiment [1] is 16.6 µM (active). Also, the Potency result in experiment [17] and in experiment [8] was “inactive” in each case.

As for `CCn1cc(C(=O)O)c(=O)c2cc(F)c(N3CCNC(C)C3)c(F)c21` (stereo not given), the Potency result in experiment [1], in experiment [2], in experiment [7], in experiment [8] and in [12] was “inactive” each time. Besides, the compound was classed as inactive in experiment [3], in experiment [5], in [6], in experiment [9], in experiment [10] and in [11].
